# Assay results published in PMC6212790, “How bacterial xenogeneic silencer rok distinguishes foreign from self DNA in its resident genome”.
# Whole data set: some 33,000 sequences, median “e-score” near -0.037, cut for the highest 2% near 0.34. This is one part of a sample in which the highest values are shown more often than they occur.
# Molecular target: T1, GST-Rok (full length) (Bacillus subtilis subsp. subtilis str. …, UniProt O34857 1-191)
# T1 sequence: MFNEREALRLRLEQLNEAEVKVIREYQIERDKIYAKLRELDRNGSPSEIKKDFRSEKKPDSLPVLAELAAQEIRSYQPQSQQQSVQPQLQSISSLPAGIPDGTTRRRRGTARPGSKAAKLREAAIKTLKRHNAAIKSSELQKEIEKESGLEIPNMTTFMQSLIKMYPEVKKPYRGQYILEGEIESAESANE
# Assay: protein binding microarray; Rok is a gene silencer of Bacillus subtilis; high values mean tight binding
# Conditions: protein: recombinant; tags: GST (pTH5325, pDEST15-Magic modified); dsDNA, one strand shown
# Outline: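 Every oligonucleotide joins a 25-mer constant primer to a 35-mer variable part drawn from a de Bruijn sequence of order 10, so each non-palindromic 8-mer appears at least 32 times and each palindromic 8-mer 16 times. The preference for every 8-mer is reported as a unitless, rank-based enrichment score (E-score). This score spans 0.5 for the most favored 8-mer to −0.5 for the most disfavored.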
row,Sequence,binding signal [E-score]
1,CAGTACTG,0.0294
2,AAACTAGA,0.355
3,AAAATTAC,0.248
4,AAATCTAG,0.35
5,GAATCTAA,0.201
6,GCAGAACC,-0.0431
7,ACACATGA,0.211
8,AGTGTTAG,0.118
9,GATATACC,0.291
10,ATAGTTAG,0.319
11,ATTATATC,0.377
12,TCTCGACA,-0.0144
13,CGAGTTAG,0.0866
14,AGCGTACT,0.0975
15,ACTATTAC,0.407
16,AACATATA,0.257
17,CGTACTGC,0.0418
18,CAATAGAC,0.089
19,AGTAAATA,0.387
20,GTCTAGCA,-0.0242
21,ACCTATTG,0.182
22,ACGTTAAG,-0.0138
23,AATCGATA,0.281
24,GTCATAAA,0.154
25,AGTAACAT,0.242

row,Sequence,binding signal [E-score]
1,ATACTCTC,-0.0829
2,CGATCTAA,-0.00615
3,GAACTAGA,0.36
4,GAGAAATA,0.305
5,GAGCTAAC,0.0297
6,TACAAATA,0.375
7,AAGGTAGG,0.133
8,TAACTAGA,0.224
9,CGTAGAAC,0.0102
10,CAAAAAAC,0.0394
11,AGTTACCC,0.179
12,ACGGTAGC,0.139
13,ATCTACAA,0.276
14,CTAATTAA,0.233
15,ATTAGCAA,0.0548
16,AAAACTAT,0.433
17,GAATTTAC,0.268
18,CGAGTAGA,0.0915
19,CGCTGAGC,-0.0254
20,GGGGTAGA,0.011
21,CATAGCCG,-0.0675
22,GATATTAC,0.364
23,CACTTTTC,0.0315
24,ATGTACAA,0.311
25,ATTAAATG,0.0625

row,Sequence,binding signal [E-score]
1,AAATGATC,0.143
2,GTACCTAA,0.132
3,ACTAACTC,0.12
4,AACTACGC,0.201
5,AAATCTAC,0.398
6,GCCAAGTA,0.107
7,ACAAATAT,0.402
8,CGTAGATA,0.258
9,GAATTCTA,0.357
10,AGCTACTA,0.291
11,AGGTATGC,0.154
12,TATGTCGA,0.132
13,CTATAAGA,0.244
14,ATAGAAAC,0.288
15,ATAATTCC,0.213
16,GCAATACA,0.115
17,GATCTACA,0.369
18,ATAATGTC,0.175
19,CTTACCAC,0.00163
20,CAACAGTA,0.316
21,CACTATTA,0.268
22,CGGTAGTA,0.342
23,ATTTAGTG,0.166
24,CTTATTGA,-0.157
25,AATTGTGT,0.149

row,Sequence,binding signal [E-score]
1,ACTTACAT,0.349
2,GAGCTATA,0.145
3,GTATACGA,0.179
4,GCTATTAC,0.269
5,ATTACGTA,0.38
6,GGGAAGTA,0.17
7,TAGGTAGA,0.361
8,GATCGATA,0.269
9,AATAAATG,0.295
10,CACAAATG,-0.0865
11,AATAAGAA,0.209
12,CGTAGGTA,0.347
13,ACCTATGG,-0.177
14,AAATTATT,0.296
15,AGCGCAAA,0.0549
16,ATAGACTA,0.186
17,CAACGAGC,-0.148
18,AATATAGT,0.359
19,CACTTATA,0.329
20,ATACCTAT,0.333
21,CATCGACA,0.0503
22,CTACCTAG,0.235
23,AGATTTTA,0.294
24,AGTTTTAC,0.301
25,TACGAGAA,0.113

row,Sequence,binding signal [E-score]
1,GATGTAGA,0.209
2,ACTAACTA,0.348
3,AGCTATAA,0.25
4,CTGGAACA,-0.0188
5,CGGTAGAG,0.0632
6,TATACATA,0.37
7,GCTAATTA,0.325
8,ATTATATA,0.468
9,AGACTAAA,-0.0347
10,GTCGCTAA,0.16
11,GTTAACGA,0.241
12,TATAGATA,0.384
13,CCTAGTAA,0.256
14,ACTACTGA,0.323
15,AATTTATG,0.283
16,CATACTAA,0.125
17,ATGGTAGC,0.287
18,AAATATTG,0.295
19,AGTTACTG,0.207
20,TTGTACAA,0.387
21,ATACAAAA,0.278
22,ATACTTTA,0.239
23,GTACTTTA,0.377
24,AAAGCCTG,-0.18
25,CCACCTAA,-0.104

row,Sequence,binding signal [E-score]
1,ATACTAAC,0.199
2,ACGAGAAA,-0.0804
3,CTGCTATA,0.0937
4,AGCACATG,-0.117
5,AAGGAGTC,-0.107
6,ATACATAG,0.391
7,ACTAACTG,0.163
8,ATATTTAC,0.379
9,AATTAATA,0.256
10,ATGTAGTC,0.162
11,AGTATTAA,0.29
12,AGGCACTG,-0.0252
13,ACTTGTAA,0.168
14,CCAATGGG,-0.118
15,GAGATATA,0.157
16,AAAATAAA,0.199
17,TATATTAA,0.364
18,AGTACGCC,-0.149
19,ATCGGTCA,0.0381
20,ACGAGTAG,-0.0634
21,CCCGTACG,-0.101
22,CGTGATAA,0.124
23,ACCAACAA,-0.105
24,ACTAGACC,-0.00464
25,ATTTACTG,0.287

row,Sequence,binding signal [E-score]
1,CGAGTTAA,0.153
2,ATTGAAGA,0.204
3,CTAGCTAA,0.133
4,GACTACTA,0.34
5,AGGCCGTA,-0.152
6,AGTATATC,0.221
7,ATAGCCTC,-0.165
8,CACCATCG,-0.0961
9,CGTCTCTA,-0.15
10,ATAAACTC,0.15
11,AATTACTG,0.191
12,ATTAGTAG,0.321
13,CTCAACTA,0.13
14,AGAAGATG,0.193
15,AGGTATAA,0.322
16,CCGCTGAC,-0.15
17,TACCGCCA,0.0353
18,CACGTTGA,0.088
19,AGCCGGAT,-0.184
20,CCGAATTA,0.235
21,GCGCATAC,0.0802
22,AACTACGA,0.292
23,CTGAACTA,0.203
24,TAATTTCA,0.273
25,AAAATACT,0.416

row,Sequence,binding signal [E-score]
1,AACCTCGC,-0.106
2,CATGCGGC,-0.125
3,CTTATAGA,0.112
4,CACTGACA,-0.161
5,GGTAGAAA,0.472
6,AGGGAATC,0.0103
7,GATAACTA,0.222
8,TGTGAGAA,0.216
9,GAGACTGA,0.0243
10,AATGTACG,0.192
11,AGCGGTAG,0.34
12,ATTTACTA,0.459
13,TCCTATCA,0.123
14,AAACTCTC,0.106
15,CGCTAGTA,0.31
16,CTACTACA,0.339
17,GATTTACA,0.345
18,CGAAACTA,0.446
19,CATTATAC,0.265
20,GAAATGTA,0.351
21,GAATATTA,0.0406
22,CCGAACTC,0.0171
23,ATAGAATC,0.254
24,CCTCTCTA,-0.198
25,GTAATATA,0.391

row,Sequence,binding signal [E-score]
1,TGTAGAAA,0.396
2,ACGTATAT,0.365
3,GTCGCTTA,-0.0639
4,TAAATACA,0.333
5,ACTATAGT,0.409
6,CACATCTC,0.0106
7,CCGCACCA,-0.082
8,AACTAGTC,0.206
9,CTGGTAGA,0.335
10,AGCGCTAT,-0.0624
11,CATATGCA,0.117
12,GGTAATCA,0.0323
13,ATACACAT,0.303
14,GCGTGAAC,0.00198
15,AAATACAC,0.216
16,CAACTAAA,0.249
17,GCGCAGAA,-0.0702
18,GTAAACGA,-0.0497
19,TAAGAGCA,-0.127
20,ACTGTCAC,0.011
